Reference: the supplement of paper PMC11732987, “Enantioselective OTUD7B fragment discovery through chemoproteomics screening and high-throughput optimisation” (Communications Chemistry, 2025)

Columns and labels:
Assay in all cases: log2 ratio of Biotin-Ahx-Ub-VS probe labelling (compound/DMSO); higher = less target engagement, active = hit call of the paper (q ≤ 0.05, log2 ratio ≤ -1)
Conditions in all cases: treatment time: 3 h
[1] = compound: CCC1N(CCc2sccc12)C(=O)CCl
Outline: (§1)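 HEK293T lysate (495 µg per sample, in Tris/CHAPS/IGEPAL buffer with protease inhibitors) was exposed in triplicate to compound at 50 or 200 µM, or to DMSO, for 3 h, then to Biotin-Ahx-Ub-VS (0.5 µM final) for 1 h. The labelled DUBs were enriched on NeutrAvidin, digested with LysC and trypsin, and analysed by diaPASEF LC-MS/MS. Average base-two log ratios of compound over DMSO came from median-normalised label-free quantities by unpaired t-test. Only proteins with at least 2 unique peptides were used.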

[2] = compound: CN1c2ccccc2C(CS1(=O)=O)NC(=O)CCl
Outline: as §1

[3] = compound: Cl.ClCC(=O)N1CCc2ncncc2C1
Outline: as §1

[4] = compound: Cl.Cn1ncc2C(CCCc12)NC(=O)CCl
Outline: as §1

[5] = compound: ClCC(=O)NC1CCOc2ccccc12
Outline: as §1

[6] = compound: ClCC(=O)NC1CCCc2ccccc12
Outline: (§2)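 In triplicate, 495 µg portions of HEK293T lysate in Tris/CHAPS/IGEPAL buffer with protease inhibitors received compound across a concentration series or vehicle for 3 h, followed by 1 h with 0.5 µM final Biotin-Ahx-Ub-VS. After NeutrAvidin enrichment and LysC/trypsin digestion, the labelled deubiquitinases were measured by diaPASEF LC-MS/MS and quantified label-free in Spectronaut with global-median normalisation. Each value is an average compound-to-vehicle ratio from an unpaired t-test, expressed as log2 and restricted to proteins having two or more unique peptides.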

[7] = compound: ClCC(=O)N[C@@H]1CCCc2ccccc12
Outline: as §2

[8] = compound: ClCC(=O)N[C@H]1CCCc2ccccc12
Outline: as §2

[9] = compound: CCC1N(CCc2cc(OC)c(Cl)cc12)C(=O)CCl
Outline: as §1

[10] = compound: CCCC1N(CCc2cc(OC)c(OC)cc12)C(=O)CCl
Outline: as §1

[11] = compound: CN(Cc1cccc(Br)c1)C(=O)CCl
Outline: as §1

[12] = compound: CN(Cc1cccc(OCc2ccccc2C)c1)C(=O)CCl
Outline: as §1

[13] = compound: CN(Cc1ccccc1)C(=O)CCl
Outline: as §1

[14] = compound: COc1ccc(CN(C)C(=O)CCl)cc1
Outline: as §1

[15] = compound: COc1cccc(CN(CCCc2ccccc2)C(=O)CCl)c1
Outline: as §1

[16] = compound: ClCC(=O)N1CCc2cc(Cl)c(Cl)cc2C1
Outline: as §1

[17] = compound: ClCC(=O)N1CCc2nc(ncc2C1)-c1ccccc1
Outline: as §1

[18] = compound: ClCC(=O)N1CCc2nocc2C1
Outline: as §1

[19] = compound: ClCC(=O)N1CCc2scc(Br)c2C1
Outline: as §1

[20] = compound: ClCC(=O)NC(C1CCCC1)c1cccs1
Outline: as §1

Measured: log2 ratio of Biotin-Ahx-Ub-VS probe labelling

USP28 (UniProt Q96RU2)
UniProt Q96RU2, sequence (Q96RU2 whole entry): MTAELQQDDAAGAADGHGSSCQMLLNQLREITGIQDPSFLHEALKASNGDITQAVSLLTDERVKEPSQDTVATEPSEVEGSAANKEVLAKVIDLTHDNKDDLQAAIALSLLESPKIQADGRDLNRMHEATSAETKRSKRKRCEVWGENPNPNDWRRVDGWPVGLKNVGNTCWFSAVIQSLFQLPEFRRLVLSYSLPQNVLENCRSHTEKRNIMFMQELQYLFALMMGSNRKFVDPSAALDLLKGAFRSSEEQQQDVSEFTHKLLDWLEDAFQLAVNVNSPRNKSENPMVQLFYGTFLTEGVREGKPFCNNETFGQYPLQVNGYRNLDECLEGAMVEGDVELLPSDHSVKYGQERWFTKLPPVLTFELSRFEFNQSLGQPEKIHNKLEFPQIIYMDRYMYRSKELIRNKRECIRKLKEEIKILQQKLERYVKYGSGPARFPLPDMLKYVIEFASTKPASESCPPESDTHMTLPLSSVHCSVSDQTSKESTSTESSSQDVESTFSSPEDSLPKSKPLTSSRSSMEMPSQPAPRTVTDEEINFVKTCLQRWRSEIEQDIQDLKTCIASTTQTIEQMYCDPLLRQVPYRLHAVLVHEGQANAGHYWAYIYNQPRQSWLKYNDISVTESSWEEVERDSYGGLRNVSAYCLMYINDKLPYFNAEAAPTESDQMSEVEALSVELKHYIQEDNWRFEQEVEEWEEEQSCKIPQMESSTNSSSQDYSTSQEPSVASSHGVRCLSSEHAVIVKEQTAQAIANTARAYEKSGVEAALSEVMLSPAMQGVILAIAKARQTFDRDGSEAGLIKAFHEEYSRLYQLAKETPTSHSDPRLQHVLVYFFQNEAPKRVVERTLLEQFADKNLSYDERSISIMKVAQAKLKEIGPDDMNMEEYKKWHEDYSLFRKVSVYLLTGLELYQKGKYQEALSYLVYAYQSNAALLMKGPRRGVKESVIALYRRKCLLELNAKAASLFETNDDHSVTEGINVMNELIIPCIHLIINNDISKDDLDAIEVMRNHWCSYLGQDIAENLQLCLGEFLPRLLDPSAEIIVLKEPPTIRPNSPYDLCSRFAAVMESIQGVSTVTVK
active: [16]; compound concentration: 200uM -1.71 | [19]; compound concentration: 200uM -1.28
inactive: [1]; compound concentration: 50uM -0.105 | [1]; compound concentration: 200uM -0.495 | [2]; compound concentration: 50uM -0.127 | [2]; compound concentration: 200uM -0.556 | [3]; compound concentration: 50uM -0.0823 | [3]; compound concentration: 200uM -0.643 | [4]; compound concentration: 50uM 0.00687 | [4]; compound concentration: 200uM -0.349 | [5]; compound concentration: 50uM 0.0277 | [5]; compound concentration: 200uM -0.467 | [6]; compound concentration: 0.78uM -0.115 | [6]; compound concentration: 1.56uM 0.0493 | [6]; compound concentration: 3.13uM -0.068 | [6]; compound concentration: 6.25uM -0.0775 | [6]; compound concentration: 12.5uM -0.136 | [6]; compound concentration: 25uM -0.188 | [6]; compound concentration: 50uM -0.185 | [6]; compound concentration: 100uM -0.427 | [6]; compound concentration: 200uM -0.751 | [7]; compound concentration: 0.78uM -0.289 | [7]; compound concentration: 1.56uM -0.168 | [7]; compound concentration: 3.13uM -0.114 | [7]; compound concentration: 6.25uM -0.181 | [7]; compound concentration: 12.5uM -0.122 | [7]; compound concentration: 25uM -0.154 | [7]; compound concentration: 50uM -0.239 | [7]; compound concentration: 100uM -0.221 | [7]; compound concentration: 200uM -0.426 | [8]; compound concentration: 0.78uM -0.0897 | [8]; compound concentration: 1.56uM -0.144 | [8]; compound concentration: 3.13uM -0.065 | [8]; compound concentration: 6.25uM 0.0299 | [8]; compound concentration: 12.5uM -0.143 | [8]; compound concentration: 25uM -0.24 | [8]; compound concentration: 50uM -0.318 | [8]; compound concentration: 100uM -0.618 | [8]; compound concentration: 200uM -0.996 | [9]; compound concentration: 50uM -0.146 | [9]; compound concentration: 200uM -0.945 | [10]; compound concentration: 50uM -0.218 | [10]; compound concentration: 200uM -0.719 | [11]; compound concentration: 50uM -0.197 | [11]; compound concentration: 200uM -0.68 | [12]; compound concentration: 50uM -0.572 | [12]; compound concentration: 200uM -0.911 | [13]; compound concentration: 50uM -0.195 | [13]; compound concentration: 200uM -0.692 | [14]; compound concentration: 50uM -0.172 | [14]; compound concentration: 200uM -0.467 | [15]; compound concentration: 50uM -0.253 | [15]; compound concentration: 200uM -0.826 | [16]; compound concentration: 50uM -0.496 | [17]; compound concentration: 50uM -0.15 | [17]; compound concentration: 200uM -0.716 | [18]; compound concentration: 50uM -0.192 | [18]; compound concentration: 200uM -0.624 | [19]; compound concentration: 50uM -0.468 | [20]; compound concentration: 50uM -0.0425 | [20]; compound concentration: 200uM -0.313

USP8 (UniProt P40818)
UniProt P40818, sequence (P40818 whole entry): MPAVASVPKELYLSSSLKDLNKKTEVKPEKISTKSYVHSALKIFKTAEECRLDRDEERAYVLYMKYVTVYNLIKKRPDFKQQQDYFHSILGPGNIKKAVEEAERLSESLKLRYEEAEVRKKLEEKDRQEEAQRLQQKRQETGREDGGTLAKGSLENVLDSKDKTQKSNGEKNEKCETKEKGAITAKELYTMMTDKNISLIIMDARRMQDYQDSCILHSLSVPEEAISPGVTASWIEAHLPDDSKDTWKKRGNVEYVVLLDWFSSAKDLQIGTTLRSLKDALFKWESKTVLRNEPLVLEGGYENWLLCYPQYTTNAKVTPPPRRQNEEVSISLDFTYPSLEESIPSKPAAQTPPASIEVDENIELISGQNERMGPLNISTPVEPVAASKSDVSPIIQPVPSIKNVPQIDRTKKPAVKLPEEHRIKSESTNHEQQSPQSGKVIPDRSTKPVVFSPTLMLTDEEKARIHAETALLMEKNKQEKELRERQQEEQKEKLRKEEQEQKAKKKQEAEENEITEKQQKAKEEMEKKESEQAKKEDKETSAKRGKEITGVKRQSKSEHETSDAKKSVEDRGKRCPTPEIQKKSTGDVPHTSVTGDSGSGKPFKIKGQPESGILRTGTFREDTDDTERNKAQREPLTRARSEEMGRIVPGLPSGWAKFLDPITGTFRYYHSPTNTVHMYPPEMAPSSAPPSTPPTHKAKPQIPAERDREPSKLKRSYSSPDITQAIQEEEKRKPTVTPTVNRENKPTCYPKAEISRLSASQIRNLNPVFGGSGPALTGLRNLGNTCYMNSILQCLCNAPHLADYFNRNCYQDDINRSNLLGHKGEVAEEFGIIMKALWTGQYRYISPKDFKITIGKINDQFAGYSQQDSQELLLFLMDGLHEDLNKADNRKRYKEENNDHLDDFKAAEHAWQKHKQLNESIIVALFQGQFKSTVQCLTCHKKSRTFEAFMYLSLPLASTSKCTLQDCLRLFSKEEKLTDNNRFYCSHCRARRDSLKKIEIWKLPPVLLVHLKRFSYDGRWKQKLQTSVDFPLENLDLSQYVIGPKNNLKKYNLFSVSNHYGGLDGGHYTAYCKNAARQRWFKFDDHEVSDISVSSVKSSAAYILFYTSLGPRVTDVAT
inactive: [1]; compound concentration: 50uM -0.18 | [1]; compound concentration: 200uM -0.116 | [2]; compound concentration: 50uM -0.21 | [2]; compound concentration: 200uM -0.21 | [3]; compound concentration: 50uM -0.0841 | [3]; compound concentration: 200uM -0.378 | [4]; compound concentration: 50uM -0.0611 | [4]; compound concentration: 200uM 0.0851 | [5]; compound concentration: 50uM -0.212 | [5]; compound concentration: 200uM -0.0542 | [6]; compound concentration: 0.78uM -0.0473 | [6]; compound concentration: 1.56uM 0.0438 | [6]; compound concentration: 3.13uM -0.127 | [6]; compound concentration: 6.25uM -0.0217 | [6]; compound concentration: 12.5uM -0.0947 | [6]; compound concentration: 25uM -0.0983 | [6]; compound concentration: 50uM -0.0766 | [6]; compound concentration: 100uM -0.0121 | [6]; compound concentration: 200uM -0.102 | [7]; compound concentration: 0.78uM -0.0947 | [7]; compound concentration: 1.56uM -0.0445 | [7]; compound concentration: 3.13uM -0.000329 | [7]; compound concentration: 6.25uM -0.0324 | [7]; compound concentration: 12.5uM -0.0744 | [7]; compound concentration: 25uM -0.057 | [7]; compound concentration: 50uM -0.0549 | [7]; compound concentration: 100uM -0.0496 | [7]; compound concentration: 200uM -0.123 | [8]; compound concentration: 0.78uM -0.131 | [8]; compound concentration: 1.56uM -0.0656 | [8]; compound concentration: 3.13uM -0.0464 | [8]; compound concentration: 6.25uM 0.0547 | [8]; compound concentration: 12.5uM 0.00701 | [8]; compound concentration: 25uM -0.0406 | [8]; compound concentration: 50uM 0.000255 | [8]; compound concentration: 100uM -0.0245 | [8]; compound concentration: 200uM -0.143 | [9]; compound concentration: 50uM -0.0467 | [9]; compound concentration: 200uM -0.231 | [10]; compound concentration: 50uM -0.414 | [10]; compound concentration: 200uM -0.636 | [11]; compound concentration: 50uM -0.123 | [11]; compound concentration: 200uM -0.132 | [12]; compound concentration: 50uM -0.488 | [12]; compound concentration: 200uM -0.321 | [13]; compound concentration: 50uM -0.346 | [13]; compound concentration: 200uM -0.338 | [14]; compound concentration: 50uM -0.306 | [14]; compound concentration: 200uM -0.187 | [15]; compound concentration: 50uM -0.167 | [15]; compound concentration: 200uM -0.253 | [16]; compound concentration: 50uM 0.0209 | [16]; compound concentration: 200uM -0.351 | [17]; compound concentration: 50uM -0.00835 | [17]; compound concentration: 200uM -0.371 | [18]; compound concentration: 50uM -0.247 | [18]; compound concentration: 200uM -0.347 | [19]; compound concentration: 50uM -0.126 | [19]; compound concentration: 200uM -0.311 | [20]; compound concentration: 50uM -0.0892 | [20]; compound concentration: 200uM -0.0187
